KB-V1 MDR tox – qHTS assay for MDR1-selective chemotherapeutics: Primary screen using the drug-selected MDR subline cells KB-V1. KB-V1 MDR cells viability, CellTiter-Glo, 72 h. Potency, µM (doses to about 46.1 µM), most hits filed as cytotoxic. hit rate 3.4% among 400,000; note: nearly all actives have a fitted effect of over 60% in size
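Drug-selected KB-V1 cells, grown in DMEM lacking phenol red with 10% FBS, receive compound titrations; after three days at 37 degrees C, surviving cell ATP is quantified by CellTiter-Glo luminescence and responses normalized and curve-fitted.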
DT40 TDP1 no CPT – qHTS for Inhibitors of human tyrosyl-DNA phosphodiesterase 1 (TDP1): qHTS in cells in absence of CPT; Potency, µM (titrated, usually from 46.2 µM), for inactives: at the highest dose activity change, negative = growth inhibition, usual class: inhibitors; AID 686978, 2013; DT40 Tdp1-/- hTDP1 cells, no CPT, ATP luminescence, 48 h; hit rate 15% among 420,000; note: nearly all actives have a fitted effect of over 55% in size
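Growth kinetics read by CellTiter-Glo luminescence after ≥48 hr at 37 °C. Cells: DT40 Tdp1-/- stably carrying human TDP1, 400 per well, compound exposure in the absence of CPT (DMSO vehicle).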
HT1080NT lethal – qHTS for induction of synthetic lethality in tumor cells producing 2HG: qHTS for the HT-1080-NT fibrosarcoma cell line; HT-1080-NT fibrosarcoma viability, CellTiter-Glo ATP luminescence, 48 h; Potency, µM (highest dose often 46.1 µM), without a hit: at the top dose activity, negative = less viability, hits mostly cytotoxic; hit rate 1.6% among 360,000; AID 686970, 2013;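 note: NT is the 2HG producing partner of a matched IDH1 knockdown line; 0% = DMSO-treated cells and -100% = media-only wells without cells; nearly all actives have a fitted effect of over 55% in size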
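Viability of the 2HG-overproducing fibrosarcoma line after 48 hours of compound exposure at 37 degrees C was determined by luminescence with CellTiter-Glo, and concentration-effect curves were then fitted and categorized.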
HT1080 IDH1KD tx – qHTS for induction of synthetic lethality in tumor cells producing 2HG: qHTS for the HT-1080-IDH1KD cell line. HT-1080 IDH1 knockdown viability, ATP luminescence, 48 h. Potency, µM (highest dose often 46.1 µM), for inactives: at the highest dose activity, negative = toxicity, most hits filed as cytotoxic. hit rate 2% among 360,000. AID 686971, 2013;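 note: 0% = DMSO wells and -100% = cell-free medium wells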
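Viability of IDH1-knockdown HT-1080 fibrosarcoma cells was assessed by CellTiter-Glo after 48 h at 37 °C with titrated compound; concentration-effect curves were classified by fit quality and response size.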
KB-3-1 tox – qHTS assay for MDR1-selective chemotherapeutics: Primary screen using the parental adenocarcinoma cell KB-3-1 | KB-3-1 viability, CellTiter-Glo ATP luminescence, 72 h | Potency, µM (highest dose often 46.1 µM), hits mostly cytotoxic | hit rate 1.4% among 400,000; note: nearly all actives have a fitted effect of over 60% in size
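72 h, 37 °C compound treatment of KB-3-1 parental cells; CellTiter-Glo added, 10 min, luminescence read. Data corrected against DMSO-only plates and normalized before curve fitting.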
DT40 TDP1 CPT – qHTS for Inhibitors of human tyrosyl-DNA phosphodiesterase 1 (TDP1): qHTS in cells in presence of CPT | chicken DT40 Tdp1-/-;hTDP1 cells + 20 nM CPT, ATP luminescence, 48 h | Potency, µM (doses to about 46.2 µM), for inactives: at the highest dose activity change, negative = growth inhibition, usual class: inhibitors | hit rate 12% among 420,000; note: nearly all actives have a fitted effect of over 55% in size
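Chicken DT40 Tdp1-/- cells complemented with human TDP1, 400 cells/well, exposed to compounds plus 20 nM camptothecin for at least 48 h at 37 C; viability read as ATP content by CellTiter-Glo luminescence.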
An asterisk follows results filed as active; i = inactive; u = inconclusive; x = no result given; [ ] = remark or other dose. The list is not random: actives were taken first. Their share in the collection is about 19%. Calls come from the whole dose curve; as a rule, active = well fitted curve in the direction sought with a large enough effect; inconclusive = small, poorly fitted or top-dose-only effect, or another doubt; inactive = no such curve, though single readings can be large; an effect the other way counts as inactive or inconclusive. Unless noted, % is set by controls: 0 for no effect and ±100 for the full control effect; potency is the fitted concentration of half-maximal effect.

SMILES	KB-V1 MDR tox	DT40 TDP1 no CPT	HT1080NT lethal	HT1080 IDH1KD tx	KB-3-1 tox	DT40 TDP1 CPT
COc1cccc(Cc2nc3ccccc3nc2SCC(=O)NCCc2ccccc2)c1	i	18.4µM*	x	x	i	18.4µM*
O=C(NCC1CCCCC1)c1cc(Br)ccc1Cl	i	u	-2.5%	-3.0%	i	6.7%
CN(Cc1ccc(Cl)cc1Cl)C(=O)C1CC(=O)N(Cc2ccco2)C1 (centres undefined)	i	u	4.3%	-4.4%	i	-10.7%
COc1ccc(CNc2ncncc2-c2cccnc2)c(OC)c1	x	-22.8%	x	x	x	-1.0%
Cc1cccc(C)c1NC(=O)C(c1cc2ccccc2o1)N1CCC(c2ccccc2)CC1 (centres undefined)	20.6µM*	14.6µM*	-1.4%	13.1%	u	16.4µM*
N#CC1=C2SCN(C3CCCCC3)CN2C(=O)CC1c1ccc(Cl)cc1 (centres undefined)	i	u	x	x	i	4.61µM*
COc1ccccc1N(C(=O)c1ccco1)C(C(=O)NC1CCCC1)c1ccncc1 (centres undefined)	i	-10.6%	-1.3%	0.8%	i	0.8%
O=C(Nc1ccc2ccccc2c1)Nc1nnc(-c2ccccc2)s1	i	x	x	x	i	x
N#CCc1c(C#N)c(N)nc(N2CCN(S(=O)(=O)c3ccccc3)CC2)c1C#N	i	16.4µM*	-10.1%	-0.1%	i	8.2µM*
COc1ccc(NC(=O)N(C)C[C@H]2OCCCC[C@H](C)Oc3ccc(NC(=O)Nc4ccc5c(c4)OCO5)cc3C(=O)N([C@@H](C)CO)C[C@@H]2C)cc1	i	u	-6.0%	-8.0%	i	20.6µM*
CO[C@H]1O[C@@H]2O[C@@]3(C)CC[C@H]4[C@H](C)CC[C@@H]([C@H]1C)[C@@]24OO3	x	1.5µM*	x	x	x	2.66µM*
O=C(NCCC1CCCCN1S(=O)(=O)c1ccc(F)cc1)C(=O)NCCN1CCOCC1 (centres undefined)	i	3.8%	10.0%	12.8%	i	0.8%
COCCNC(=O)CSc1nc(-c2ccc(F)cc2)[nH]c1-c1ccc(Cl)cc1	i	25.9µM*	x	x	i	u
CN1C[C@@H]2C(c3ccc(Cl)nc3)C3(c4cccnc4)CC2(C3)[C@H]1c1ccccc1 (some centres undefined)	i	-22.7%	-1.5%	5.4%	i	-4.9%
COc1cccc(NC(=O)CCc2nc(-c3cc(OC)c(OC)c(OC)c3)no2)c1	i	16.4µM*	x	x	i	18.4µM*
O=C(NNC(=S)NC(=O)c1ccccc1)c1ccc(O)cc1	i	9.2µM*	-23.4%	u	u	16.4µM*
CC(C)(C)NC(=O)c1ccc2c(c1)CCO2	i	-14.2%	5.2%	4.0%	i	-7.4%
C=CCOC(=O)C(C#N)c1nc2ccccc2nc1N1CCN(Cc2ccc3c(c2)OCO3)CC1 (centres undefined)	23.1µM*	u	-1.8%	-3.0%	i	u
COC1=CC(=O)c2ccccc2C1=O	u	4.11µM*	11.6µM*	5.17µM*	16.4µM*	3.66µM*
COc1cccc(CN2CCC2(C)C(=O)NCCc2ccccn2)c1OC (centres undefined)	u	-8.3%	4.6%	-1.8%	i	6.8%
COC(=O)c1c(C)oc2ccc(N(C(=O)Oc3ccccc3)S(=O)(=O)c3ccc(Cl)c([N+](=O)[O-])c3)cc12	u	20.6µM*	18.8%	16.1%	u	u
CNc1ccc(/C=C(\C#N)C(=O)Nc2ccccn2)cc1[N+](=O)[O-]	i	-15.0%	4.7%	2.1%	i	-1.3%
Cc1ccc(C(=O)NCc2ccc3c(c2)OCO3)c(Cl)c1	i	-3.2%	0.9%	-0.1%	i	-19.1%
CCOC(=O)CC1C(=O)NCCN1C(=O)COc1ccc(C(C)(C)C)cc1 (centres undefined)	i	-20.3%	u	10.2%	i	-4.4%
O=C(Cn1cc(/C=C\[N+](=O)[O-])c2ccccc21)Nc1ccccc1	u	14.6µM*	u	3.66µM*	u	20.6µM*
SMILES	KB-V1 MDR tox	DT40 TDP1 no CPT	HT1080NT lethal	HT1080 IDH1KD tx	KB-3-1 tox	DT40 TDP1 CPT
c1cc(-c2ccc(CN3CCOCC3)cc2)n2ccnc2c1	i	-16.1%	3.3%	11.7%	i	-11.4%
C1=C[C@@H]2CCN(Cc3ccccc3)Cc3cccc(c32)C1	i	u	0.7%	-7.2%	i	-37.6%
COc1ccc(NC(=O)c2cc3c([nH]c2=O)CC(c2ccccc2)CC3=O)cc1 (centres undefined)	x	-4.3%	x	x	x	16.1%
COc1c2c(cc3c1C(CC(=O)c1c(O)c(OC)c4occc4c1OC)[N+](C)(C)CC3)OCO2 (centres undefined)	x	-21.3%[9.04 µM]	x	x	x	1.6%[9.04 µM]
CN(C)c1ccc(N=Cc2ccncc2)cc1	i	5.62µM*	x	x	i	6.31µM*
O[C@H]1C[C@H](c2ccc(Cl)cc2)N(CC2CCCCC2)C[C@@H]1n1cc(C2CC2)nn1	u	6.51µM*	u	u	u	5.8µM*
Cc1csc(-c2cnn(-c3ccccc3)c2NC(=O)c2cccc(C(F)(F)F)c2)n1	i	-4.9%	-19.5%	-2.9%	i	-14.2%

High-throughput results as filed in PubChem.
